The full list was thinned out, with hits kept by preference.
KDM5B inhibitor: Primary screen for KDM5B Histone Demethylases FDH-coupled qHTS; KDM5B demethylase, FDH-coupled NADH fluorescence (FDH is formaldehyde dehydrogenase); 2.6% of 220,000 active; Potency, µM (top dose mostly 57.7 µM), actives largely listed as inhibitors; AID 1347165, 2019; Lysine-specific demethylase 5B (Homo sapiens), Q9UGL1; active = well fitted inhibition curve with a large enough effect; also: nearly all actives have a fitted effect of over 70% in size
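Here, H3K4me3 peptide (12.5 µM in substrate mix) is demethylated by KDM5BΔAP, 200 nM final, after 10 min compound exposure. Formaldehyde product is coupled through FDH (0.25 U/mL in mix) to NADH fluorescence; 30-min ΔRFU feeds dose-response curves.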
Of the large screens only hits and unclear results are named; the others gave an inactive call.

O=C1Nc2ccccc2CC12CN(CC1CC1)C2	none
Cc1oc2cc(OCC(=O)N3CCN(C)CC3)ccc2c(=O)c1Oc1ccccc1	none
Cc1cc(CN2CC3ON=C(C(=O)O)C3C2)cc(C)n1 (centres undefined)	none
O=C(C1CCCCC1)N1C[C@@H]2C[C@H](C1)c1ccc(-c3cccc(C(F)(F)F)c3)c(=O)n1C2	KDM5B inhibitor 31.6µM
COc1cc2c(cc1OCc1ccccc1)N(C(=O)c1cccc(N(C)C)c1)CC21CCN(C)CC1	none
O=C1N(Cc2cccnc2)C[C@H]2CN(C3CCC3)CCN12	none
CCCS(=O)(=O)NC[C@H]1C[C@@H]2CCN1C[C@@H]2c1cc(-c2ccc(OC)c(OC)c2)nc(C)n1	KDM5B inhibitor 25µM
COc1cc2c(cc1Oc1cccc(N(C)C)c1)NC(=O)C21CCN(C(=O)CN2CCOCC2)CC1	none
CC[C@H]1CN2CC[C@H]1C[C@@H]2CNC(=O)c1ccc2ccccc2c1	none
CC(=O)Nc1ccc(-c2ccc(=O)n3c2[C@@H]2C[C@@H](CN(C(=O)CN(C)C)C2)C3)cc1	none
CC(Oc1ccccc1)C(=O)NN (centres undefined)	none
OCCSCCSCCO	none
CN1c2ncccc2CN(Cc2ccccn2)CC[C@H]1CO	KDM5B inhibitor 31.6µM
COc1cccc(CNCCc2cccc(F)c2)c1	none
COc1cc2c(cc1OCC1CC1)NC(=O)C21CCN(c2ncc(F)cn2)CC1	none
CN1c2ncccc2CN(Cc2ccccc2)CC[C@H]1CO	KDM5B inhibitor 31.6µM
CN(C)CC(=O)Nc1ccc2n(c1=O)C[C@H]1C[C@@H]2CN(C(=O)c2ccc(F)cc2)C1	none
CC[C@H]1CN2CC[C@H]1C[C@@H]2CNC(=O)c1ccc(C(F)(F)F)cc1	none
CNC(=O)c1ccc(NC(=O)COC(=O)c2cn(C)c3ccccc23)cc1	none
CN1CCN(C(=O)Cc2c[nH]c3ncc(-c4ccccc4F)cc23)CC1	KDM5B inhibitor 35.5µM
CC(C)c1ccc(NC(=O)OC[C@H]2C[C@@H]3CCN2C[C@@H]3c2cc(C3CCCC3)nc(-c3ccncc3)n2)cc1	none
CN1C(=O)[C@H]2CN(Cc3cccnc3)C[C@H]2C1=O	none
Cc1ccccc1CC(=O)N1CCN(C2CCN(CCC(C)C)C2=O)CC1 (centres undefined)	none
Cc1nc(-c2cccs2)cc([C@H]2CN3CC[C@H]2C[C@@H]3COC(=O)NC2CCCCC2)n1	none
CC(C)(C)c1ccc(-c2cn(C[C@H]3CC4CCN3C[C@@H]4C(=O)N3CCOCC3)nn2)cc1 (some centres undefined)	none
CN1CCN(C(=O)CCc2ccncc2)CC12CCNCC2	none
CN1CCN(C(=O)Cc2c[nH]c3ncc(-c4cccc(O)c4)cc23)CC1	none
Cc1nc(-c2cccs2)cc([C@H]2CN3CC[C@H]2C[C@@H]3CO)n1	KDM5B inhibitor 35µM
COc1cc2c(cc1OCc1ccccc1)N(C(=O)COc1ccccc1)CC21CCN(C)CC1	none
CCOc1ccc(CNCCc2c[nH]c3ccccc23)cc1	none
N#Cc1ccc(C(=O)N2C[C@@H]3C[C@H](C2)c2c(-c4cccs4)ccc(=O)n2C3)cc1	none
O=C(Cc1c[nH]c2ccccc12)N1CCN(CC(=O)N2CCCCCC2)CC1	none
COc1ccc(C(=O)NC[C@H]2C[C@@H]3CCN2C[C@@H]3c2cc(-c3ccc(N(C)C)cc3)nc(C)n2)cc1	KDM5B inhibitor 28.2µM
Clc1ccc(Cl)c(-c2ccc(CNC3CN4CCC3CC4)o2)c1 (centres undefined)	none
Cc1nc(-c2ccco2)cc([C@H]2CN3CC[C@H]2C[C@@H]3CNC(=O)NC2CCCCC2)n1	KDM5B inhibitor 32µM
Cc1nc(-c2ccc(N(C)C)cc2)cc([C@H]2CN3CC[C@H]2C[C@@H]3CNC(=O)c2ccccc2)n1	KDM5B inhibitor 25.1µM
Cc1nc(-c2cccs2)cc([C@H]2CN3CC[C@H]2C[C@@H]3CNS(=O)(=O)c2ccccc2)n1	none
NC(=O)c1ccc(N2CC3CCC(C2)N3CC(F)(F)F)nn1	none
CC(C)C1c2cccn2-c2ccccc2CN1C(=O)Nc1ccccc1F (centres undefined)	none
Cc1nc(-c2ccc(C(F)(F)F)cc2)cc([C@H]2CN3CC[C@H]2C[C@@H]3CNS(C)(=O)=O)n1	none
O=C(NC[C@H]1C[C@@H]2CCN1C[C@@H]2CN1CCCCC1)c1ccc(C(F)(F)F)cc1	none
C=C[C@H]1CN2CC[C@H]1C[C@@H]2CNS(=O)(=O)c1cccc(F)c1	none
CN(C)[C@@H]1CN(C(=O)Cc2ccccc2)C[C@H]1CO	none
COc1cc(OC(F)(F)F)ccc1C(=O)N1CCC(C(=O)O)(c2ccccc2)CC1	none
CC(=O)NC[C@H]1C[C@@H]2CCN1C[C@@H]2c1cc(-c2ccc(F)cc2)nc(C)n1	none
N#Cc1ccc(NC(=O)CSc2ccc3c(c2)OCCCO3)cc1Cl	none
CN1CCN(C(=O)Cc2c[nH]c3ncc(-c4ccsc4)cc23)CC1	KDM5B inhibitor 39.8µM
CCC1CCCCN1C(=O)CCl (centres undefined)	none
CC(C)N(C(=O)CN1CC=C(c2c[nH]c3ccccc23)CC1)C(C)C	none
Cn1nc(-c2ccc(F)cc2)cc1[C@H]1CN2CC[C@H]1C[C@@H]2CNC(=O)c1cccs1	none
CC(C)(CC(=O)O)CC(=O)N1C[C@@H]2C[C@H](C1)c1ccc(-c3cccc(C#N)c3)c(=O)n1C2	none
Cc1nc(-c2cccs2)cc([C@H]2CN3CC[C@H]2C[C@@H]3CNC(=O)c2ccc(C(F)(F)F)cc2)n1	none
CCNC(=O)NC[C@H]1C[C@@H]2CCN1C[C@@H]2c1cc(-c2ccc(OC)c(OC)c2)nc(C)n1	KDM5B inhibitor 18µM
Cc1ccc(-n2nc(C)c3c2NC(=O)CSC3c2ccsc2)cc1Cl (centres undefined)	none
CCC(CC)NC1CC1	none
O=C(NCc1ccccc1)[C@H]1CN2CC[C@H]1C[C@@H]2Cn1cc(-c2ccccn2)nn1	none
Cc1ccccc1-c1ccc2n(c1=O)C[C@H]1C[C@@H]2CN(C(=O)c2cnccn2)C1	none
COc1ccccc1-c1cc([C@H]2CN3CC[C@H]2C[C@@H]3CNC(=O)C2CCCCC2)n(C)n1	none
COc1ccc(NC(=O)N2[C@H]3CC[C@@H]2c2cnc(-c4ccc(F)cc4)nc2C3)cc1OC	none
CC(=O)Nc1ccc(-c2ccc(=O)n3c2[C@@H]2C[C@@H](CN(C(=O)C4CCCCC4)C2)C3)cc1	none
O=C(O)C1=NOC2CN(Cc3cccnc3)CC12 (centres undefined)	KDM5B inhibitor 40µM
Cc1ccc2c(c1)C(Cc1nc3ccccc3c(=O)n1-c1ccc(Cl)cc1)C(=O)N2 (centres undefined)	none
COc1ccc(-c2cc([C@H]3CN4CC[C@H]3C[C@@H]4CN)nc(C)n2)cc1OC	KDM5B inhibitor 40µM
CCCNC(=O)OC[C@H]1C[C@@H]2CCN1C[C@@H]2c1cc(-c2cccs2)nc(C)n1	none
COc1ccc(-c2cc([C@H]3CN4CC[C@H]3C[C@@H]4CNC(=O)NC3CCCCC3)n(C)n2)cc1	none
CN1Cc2ccccc2NC(=O)C12CCNC2 (centres undefined)	none
O=C1Nc2ccccc2CC12CCCN2Cc1ccccn1 (centres undefined)	none
COc1ccc([N+](=O)[O-])c(N2CC3CCC(C2)N3CC(F)(F)F)n1	none
CCN1Cc2ccccc2NC(=O)C12CCNC2 (centres undefined)	KDM5B inhibitor 56.2µM
COc1ccc2[nH]cc(CCNCc3ccc(OC)c(OC)c3)c2c1	none
CC(C)(CC(=O)O)CC(=O)N1C[C@@H]2C[C@H](C1)c1c(-c3cccs3)ccc(=O)n1C2	none
COc1ccc(C(=O)NC[C@H]2C[C@@H]3CCN2C[C@@H]3c2cc(-c3ccc(F)cc3)nn2C)cc1	none
CCN1CCCC12Cc1ccccc1CN(C(=O)Cc1ccccc1)C2 (centres undefined)	none
